Results filed as inconclusive are left out. Calls of active or inactive are those of the source. Calls come from the whole dose curve; as a rule, active = well fitted curve in the direction sought with a large enough effect; inconclusive = small, poorly fitted or top-dose-only effect, or another doubt; inactive = no such curve, though single readings can be large; an effect the other way counts as inactive or inconclusive.
Assays:
[1] = qHTS to identify inhibitors of the type 1 interferon - major histocompatibility complex class I in skeletal muscle: primary screen against the NCATS LOPAC collection (AID 1347405);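 note: lytic HiBiT luminescence reporting HLA-B protein level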
Outline: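 CRISPR-engineered immortalized human myoblasts (C25cl48) with HiBiT fused to endogenous HLA-B*08:01, stimulated with 4 ng/ml IFN-beta. LOPAC compounds tested as a 7-point 1:4.3 titration (top 46 uM final), 24 h at 37 C; lytic HiBiT luminescence read.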

[2] = qHTS to identify inhibitors of the type 1 interferon - major histocompatibility complex class I in skeletal muscle: primary screen against the NCATS Pharmaceutical Collection (AID 1347407);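 note: luminescence of HiBiT knocked into endogenous HLA-B as interferon-induced MHC class I level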
Outline: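 Luminescence from HiBiT-tagged endogenous HLA-B*08:01 served as the read-out of IFN-beta-induced MHC class I in CRISPR-engineered C25cl48 myoblasts. Cells received 4 ng/ml IFN-beta plus compound (high final 46 uM, […]) for 24 h.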

[3] = qHTS for inhibitors of adenylyl cyclases using a fission yeast platform: a pilot screen against the NCATS LOPAC library (AID 1347410)
Outline: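 Fission yeast qHTS: CHP2027 cells (AC9-GNAS-PDE4D2, fbp1-GFP), 5x10^6 cells/mL working density, EMM + His/Lys/Ura; LOPAC at up to 57 µM final; 18 h dark, 30C; GFP by laser cytometry. DPI positive control, DMSO vehicle.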

[4] = qHTS to identify inhibitors of the type 1 interferon - major histocompatibility complex class I in skeletal muscle: primary screen against the NCATS Mechanism Interrogation Plate v5.0 (MIPE) Libary (AID 1347411); note: nearly all actives have a fitted effect of over 65% in size
Outline: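 Immortalized human myoblasts (C25cl48) with HiBit knocked into endogenous HLA-B*08:01 were stimulated with 4 ng/ml IFN-beta and given compounds in 11-point 1:3 titration from 46 uM. After 24 h at 37 C, lytic HiBiT luminescence was read.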

[5] = molecular target: Protein phosphatase 1D (Homo sapiens) (UniProt O15297); assay: RapidFire Mass Spectrometry qHTS Assay for Modulators of WT P53-Induced Phosphatase 1 (WIP1) (AID 1347424);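 note: amount of dephosphorylated VEPPL-S-QETFS peptide product formed by WIP1; series mostly up to about 63 µM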
Sequence of Protein phosphatase 1D (Homo sapiens) (O15297 whole entry, looked up): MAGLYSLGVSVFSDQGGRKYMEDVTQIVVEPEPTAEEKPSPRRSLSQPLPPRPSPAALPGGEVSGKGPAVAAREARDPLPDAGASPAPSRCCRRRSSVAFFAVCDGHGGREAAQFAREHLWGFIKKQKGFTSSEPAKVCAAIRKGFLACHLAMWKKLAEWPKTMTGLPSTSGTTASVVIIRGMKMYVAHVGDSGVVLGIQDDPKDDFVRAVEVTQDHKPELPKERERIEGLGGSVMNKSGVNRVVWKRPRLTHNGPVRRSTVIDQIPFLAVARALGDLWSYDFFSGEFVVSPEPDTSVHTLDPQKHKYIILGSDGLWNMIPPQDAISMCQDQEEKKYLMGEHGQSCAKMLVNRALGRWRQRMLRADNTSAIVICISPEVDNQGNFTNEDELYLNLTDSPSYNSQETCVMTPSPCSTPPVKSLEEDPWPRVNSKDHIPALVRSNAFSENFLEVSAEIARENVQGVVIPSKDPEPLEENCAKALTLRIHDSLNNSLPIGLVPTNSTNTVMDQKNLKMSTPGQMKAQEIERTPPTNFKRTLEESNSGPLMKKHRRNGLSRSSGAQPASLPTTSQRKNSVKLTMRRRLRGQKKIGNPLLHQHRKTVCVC
Outline: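 WIP1 (10 nM final) was preincubated 1 h at room temperature with compounds in Tris-HCl pH 7.5, 30 mM MgCl2, TCEP, EGTA, BSA; 2 uM VEPPL-pS-QETFS phosphopeptide was added for 5 min, quenched with formic acid, and dephosphorylated product quantified by RapidFire MS.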

[6] = molecular target: Protein phosphatase 1D (Homo sapiens) (UniProt O15297); assay: Rhodamine-PBP qHTS Assay for Modulators of WT P53-Induced Phosphatase 1 (WIP1) (AID 1347425)
Outline: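 The read-out is the change in Rhodamine-PBP fluorescence (f1 - f0, ex 525/em 598 nm) as Pi is released, read each minute for 11 min. Final reaction: 5 nM WIP1, 10 uM phosphopeptide VEPPL-pS-QETFS, 10 uM Rh-PBP, 50 mM Tris-HCl pH 7.5, 30 mM MgCl2. Compound was preincubated with enzyme for 1 hour at room temperature.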

[7] = Validation qHTS assay for inhibitors of Activation Induced Cytidine Deaminase (AID): UDG Counterscreen signal (AID 1347427)
Outline: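 Counterscreen read of UDG activity (2 U/mL, 4/3x) in the FRET deamination format with AID (1 uM, 4/3x), DJC20/DJC23 substrates (250 nM, 4x), 4 h at room temperature. NaOH stop, fluorescence at 560 ex/665 em.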

[8] = molecular target: Single-stranded DNA cytosine deaminase (Homo sapiens) (UniProt Q9GZX7); assay: Validation qHTS assay for inhibitors of Activation Induced Cytidine Deaminase (AID): AID signal (AID 1347429)
Sequence of Single-stranded DNA cytosine deaminase (Homo sapiens) (Q9GZX7 whole entry, looked up): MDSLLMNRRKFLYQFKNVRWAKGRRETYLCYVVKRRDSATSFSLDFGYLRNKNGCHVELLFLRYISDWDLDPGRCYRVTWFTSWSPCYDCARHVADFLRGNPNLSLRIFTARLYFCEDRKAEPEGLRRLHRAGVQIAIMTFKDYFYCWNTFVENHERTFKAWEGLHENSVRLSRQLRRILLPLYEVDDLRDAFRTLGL
Outline: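 FRET deamination assay: 1 uM AID (4/3x stock) with UDG, compound up to 114 uM, then 250 nM DJC20/DJC23 substrate (4x stock) for 4 hr at room temperature. NaOH added, 30 min; fluorescence read 540/590 nm.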

[9] = Primary qHTS for inhibitors of La Crosse Virus (LACV) - induced cell death in SH-SY5Y cells (AID 1508616);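 note: top concentration of the series differs between compounds; higher means more rescue of cells from virus-induced death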
Outline: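 SH-SY5Y cells (6000/well) plated 24 h, then given compounds by pin transfer and LACV at 0.01 MOI for 6 days at 37C. Viability measured by ATPLite luminescence, normalized to infected DMSO and uninfected DMSO.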

Measured: Potency

NCCc1ccc(O)c(O)c1
inactive: [1] | [2] | [3] | [4] | [5] | [6] | [7] | [8] | [9]

N[C@@H]1CONC1=O
inactive: [1] | [2] | [3] | [4] | [5] | [6] | [7] | [8] | [9]

NNCCc1ccccc1
inactive: [1] | [2] | [3] | [4] | [5] | [6] | [8] | [9]

Nc1nc2ccc(OC(F)(F)F)cc2s1
inactive: [1] | [2] | [3] | [4] | [5] | [6] | [7] | [8] | [9]

NCCCC(N)(C(=O)O)C(F)F (stereo unspecified)
inactive: [1] | [2] | [3] | [4] | [5] | [6] | [7] | [8] | [9]

NS(=O)(=O)c1cc2c(cc1Cl)NC=NS2(=O)=O
inactive: [1] | [2] | [3] | [4] | [5] | [6] | [7] | [8] | [9]

O=C(O)COCCN1CCN(C(c2ccccc2)c2ccc(Cl)cc2)CC1 (stereo unspecified)
inactive: [1] | [2] | [3] | [5] | [6] | [7] | [8] | [9]

CC(C[N+](C)(C)C)OC(N)=O (stereo unspecified)
inactive: [1] | [2] | [3] | [5] | [6] | [7] | [8] | [9]

O=C1CCc2cc(OCCCCc3nnnn3C3CCCCC3)ccc2N1
inactive: [1] | [2] | [3] | [4] | [5] | [6] | [7] | [8] | [9]

Cc1ccc(N(CC2=NCCN2)c2cccc(O)c2)cc1
inactive: [1] | [2] | [3] | [5] | [6] | [7] | [8] | [9]
